Screens (PubChem BioAssay)
tim10-1 inh: inhibits growth of tim10-1 mutant yeast. S. cerevisiae tim10-1 ts strain growth, BacTiter-Glo, 24 h. inhibition, % at 20 µM. 2.2% of 330,000 active;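 active = inhibition of at least 40%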;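 also: mutant grown at 25 °C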
tim23-1 inh: tim23-1 yeast growth inhibition; S. cerevisiae tim23-1 growth, BacTiter-Glo luminescence, 24 h; inhibition, % at 20 µM; 1.3% of 330,000 active;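 active = growth inhibition of the mutant yeast at or above 50%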;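 also: temperature-sensitive mutant grown at 25 °C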
SKKanGAS inh: SKKanGAS growth inhibition. inhibition, % at 7.5 µM. S. pyogenes SKKanGAS, kanamycin growth, BacTiter-Glo, 6 h. AID 1662. 1.3% of 300,000 active;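 active = mean replicate score, as percent of positive control median, at least 50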;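 also: strain carries kanamycin resistance gene driven by streptokinase promoter and grows in 40 µg/ml kanamycin; loss of luminescence reflects streptokinase promoter inhibition or plain growth inhibition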
PfHsp90 yeast 2: inhibits growth of yeast expressing Plasmodium falciparum Hsp90. 0.32% of 310,000 active. S. cerevisiae expressing PfHsp90, BacTiter-Glo ATP, 48 h; yeast lacking PDR1 and PDR3 efflux regulators. inhibition, % at 9.4 µM;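 active = every replicate shows inhibition above about 80%, whatever the replicate mean, limit read from the data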
TIM10 inh: TIM10 yeast growth inhibition; S. cerevisiae TIM10 strain growth, BacTiter-Glo luminescence, 24 h; inhibition, % at 10 µM; 1.4% of 330,000 active;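 active = inhibition of 40% or more at the single tested concentration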;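 also: wild-type TIM10 isogenic control strain grown at permissive 25 °C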
NALP3 yeast inh: inhibitors of NALP3 inflammasome in yeast; inhibition, % at 10 µM; Yeast reconstituted NLRP3/ASC/caspase-1, beta-gal luminescence, 24 h; 0.39% of 330,000 active;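 active = inhibition of 50% or more; inactive = inhibition below 50%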
tim10-1 confirm: tim10-1 yeast growth inhibition, confirmed. shares compounds with tim10-1 inh. AID 463213. S. cerevisiae tim10-1 ts strain growth, BacTiter-Glo, 24 h. 56% of 7,400 active. inhibition, % at 20 µM;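 active = inhibition of yeast growth at or above a set limit in either of two repeat tests at 20 µM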;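 also: tim10-1 mutant grown at permissive 25 °C to find synthetic lethal compounds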
TIM10 conf: confirmation of TIM10 yeast growth inhibitors | shares compounds with TIM10 inh | S. cerevisiae tim10 strain growth, BacTiter-Glo luminescence, 24 h | inhibition, % at 10 µM | 63% of 4,600 active;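 active = inhibition of yeast growth at or above a set limit in either of two replicates at 10 µM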; also: this counterscreen used the strain with wild-type TIM10
tim23-1 conf: tim23-1 yeast growth inhibition, confirmed. shares compounds with tim23-1 inh. S. cerevisiae tim23-1 growth, BacTiter-Glo luminescence, 24 h. inhibition, % at 20 µM. 83% of 4,400 active;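 active = inhibition above about 39% in either of two replicate wells at 20 µM, limit read from the data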;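 also: temperature-sensitive tim23-1 mutant grown at 25 °C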
Large screens that a line does not name were inactive (follow-up assays come after a bar, where shown). A selection: hits, their analogues and other compounds. The true share with any hit is near 4.6%.

CN(C/N=C(\N)N[N+](=O)[O-])S(=O)(=O)c1ccccc1	none
CN(C)C1(c2nnnn2CCOC(=O)Nc2ccc(Cl)cc2)CCCCC1	tim10-1 inh 41 | tim10-1 confirm 37
Cc1cc(OC(=O)CCNC(=O)OC(C)(C)C)c2c3c(c(=O)oc2c1)CCC3	tim10-1 inh 45 (no result: PfHsp90 yeast 2) | tim10-1 confirm 39
CN(C)c1ccc(-[n+]2c(-c3ccccc3)cc(-c3ccccc3)cc2-c2ccccc2)cc1	tim10-1 inh 52 | tim10-1 confirm 37
CC(C)(O)[C@H]1O[C@H]2CC[C@@]3(C)[C@@](O)(CC[C@H]4Cc5c([nH]c6ccccc56)[C@@]43C)C2=CC1=O	tim10-1 inh 47 (no result: PfHsp90 yeast 2) | tim10-1 confirm 41
Cn1c(=O)cc(OCCCC(=O)N2CCC3(CC2)OCCO3)c2ccccc21	none
CNC(=O)Oc1ccc2c(c1)C(=O)c1ccccc1CO2	none
COc1ccc(N2C(=O)CC(N3CC=C(c4ccccc4)CC3)C2=O)cc1 (stereo not given)	tim10-1 inh 43 | tim10-1 confirm inactive
Cc1cc2oc(=O)cc(-c3cc4ccccc4o3)c2cc1OC(=O)N(C)C	none
COC(=O)C1=C(c2cccc(OCc3ccccc3)c2)C[C@@H]2CC[C@H]1N2C(=O)NCc1ccc2[nH]ccc2c1	none (no result: SKKanGAS inh)
CCN(CC)CCCOC(=O)C(OC(C)C)(c1ccccc1)c1ccccc1	tim10-1 inh 42 | tim10-1 confirm inactive
Cc1[nH]n(-c2ccccc2)c(=O)c1C(c1ccc([N+](=O)[O-])cc1)c1c(C)[nH]n(-c2ccccc2)c1=O	tim10-1 inh 56, TIM10 inh 46 | tim10-1 confirm 44 | TIM10 conf 33
CCCCn1c(O)c(C=NC2CC3CCC2(C)C3(C)C)c(=O)[nH]c1=O (stereo not given)	tim10-1 inh 55 | tim10-1 confirm 40
Clc1ccc(OCC#CCN2CCCC2)cc1	none
O=C(Nc1cccc(C(F)(F)F)c1)c1cccn(Cc2ccc3c(c2)OC(F)(F)O3)c1=O	tim10-1 inh 49, TIM10 inh 44 (no result: PfHsp90 yeast 2) | tim10-1 confirm inactive | TIM10 conf 35
O=C(CCC(=O)N1C[C@H]2C[C@@H](C1)c1cccc(=O)n1C2)NCc1ccccc1	none
CCNc1nc(NC(C)(C)C)nc(SC)n1	none
CCc1ccc(N2C(=O)CC(=O)NC2=O)cc1	none
Cc1cc(C(=O)N=Nc2c(O)n(C)c3ccccc23)c(C)o1	none
C[C@H]1[C@H](OC(=O)CCC(=O)NCc2ccc(C(=O)O)cc2)O[C@@H]2O[C@@]3(C)CC[C@H]4[C@H](C)CC[C@@H]1C24OO3	tim10-1 inh 43 | tim10-1 confirm inactive
C=CCn1c(O)c(/C=C2/C=c3ccccc3=N2)c(=O)[nH]c1=S	none (no result: tim10-1 inh, tim23-1 inh, TIM10 inh, NALP3 yeast inh)
c1ccc(-c2[nH]c(-c3ccccc3)[n+](CC3CO3)c2-c2ccccc2)cc1 (stereo not given)	tim10-1 inh 49, tim23-1 inh 55, TIM10 inh 48 | tim10-1 confirm 34 | TIM10 conf inactive | tim23-1 conf 50
CCOC(C(=O)OCCCN(CC)CC)(c1ccccc1)c1ccccc1	none (no result: PfHsp90 yeast 2)
Cc1cccc(-n2c(/C=C/c3ccc([N+](=O)[O-])o3)nc3ccccc3c2=O)c1	tim10-1 inh 57, TIM10 inh 47 | tim10-1 confirm 51 | TIM10 conf inactive
Cc1ccc(CN2CCSc3ccc(C(=O)N4CCC5(CC4)OCCO5)cc32)cc1	tim10-1 inh 46 | tim10-1 confirm inactive
O=C1CN=C(c2ccccc2)c2cc(Br)ccc2N1Cc1cc(=O)n2ccccc2n1	tim10-1 inh 41 | tim10-1 confirm inactive
COCCCn1c(N)c(C(=O)Nc2ccccc2)c2nc3ccccc3nc21	tim10-1 inh 48, SKKanGAS inh 50 (no result: PfHsp90 yeast 2) | tim10-1 confirm inactive
Cc1ccc(-c2cc(-c3ccc(C)cc3)[n+](-c3ccccc3)c(-c3ccc(C)cc3)c2)cc1	tim10-1 inh 43 | tim10-1 confirm inactive
Nc1c(C(=O)OCc2ccccc2)c2nc3ccccc3nc2n1Cc1cccs1	tim10-1 inh 45, SKKanGAS inh 56 (no result: PfHsp90 yeast 2) | tim10-1 confirm inactive
COCCCN=Cc1c(O)[nH]c(=S)[nH]c1=O	none
O=c1c2ccccc2nc(/C=C/c2ccc([N+](=O)[O-])o2)n1-c1ccc(O)cc1	none
CC1C(OC(=O)CCC(=O)NC(C)(C)CO)O[C@H]2OC3(C)CC[C@H]4[C@H](C)CCC1C24OO3 (stereo not given in full)	none
CN(C)C(=O)Oc1ccc2oc(=O)cc(-c3cc4ccccc4o3)c2c1	none | tim10-1 confirm inactive
CCN(CC)C(=O)c1ccc(NC(=S)NC(=O)CCc2ccccc2)cc1	tim10-1 inh 42 | tim10-1 confirm inactive
O=C(c1ccc2c(c1)ncn2-c1ccc(F)cc1F)N1CCC2(CC1)OCCO2	none
CCOP(=O)(OCC)/C(C#N)=C/c1ccc(Br)cc1	tim10-1 inh 45, tim23-1 inh 69, TIM10 inh 51 | tim10-1 confirm 39 | TIM10 conf 52 | tim23-1 conf 56
O=C(c1ccc2c(c1)N(Cc1ccc(F)cc1)CCS2)N1CCC2(CC1)OCCO2	tim10-1 inh 40 | tim10-1 confirm inactive
Cc1cc(C=C2C(=O)N(C)C(=S)N(C)C2=O)c(C)n1C1CCCC1	tim10-1 inh 47 | tim10-1 confirm inactive
Cn1c(O)c(C=NC2CC3CCC2(C)C3(C)C)c(=O)[nH]c1=O (stereo not given)	none (no result: SKKanGAS inh)
Cc1cc(OC(=O)CCCNC(=O)OC(C)(C)C)c2c3c(c(=O)oc2c1)CCC3	none (no result: PfHsp90 yeast 2)
c1ccc(-c2cc(-c3ccccc3)[n+](-c3ccccc3)c(-c3ccccc3)c2)cc1	none
COC(=O)C1=C(c2ccccc2OCc2ccccc2)C[C@@H]2CC[C@H]1N2C(=O)NC1CCN(Cc2ccccc2)CC1	none (no result: SKKanGAS inh)
N#CC1c2ccccc2-n2nncc2CN1S(=O)(=O)c1ccc(Cl)cc1 (stereo not given)	none (no result: tim10-1 inh, tim23-1 inh, SKKanGAS inh, TIM10 inh, NALP3 yeast inh)
O=c1cccc2n1C[C@@H]1C[C@@H]2CN(CC(O)c2ccc([N+](=O)[O-])cc2)C1 (stereo not given in full)	none
COc1ccccc1C(=O)Nc1ccc2c(c1)CC1(C(=O)N(C)C(=O)N(C)C1=O)C1CCCN21 (stereo not given)	none
O=C(CCCOc1ccc(Cl)cc1Cl)N1CCC2(CC1)OCCO2	tim10-1 inh 42 (no result: PfHsp90 yeast 2) | tim10-1 confirm 33
O=c1[nH]c(O)c(C=Nc2ccccc2Oc2ccccc2)c(=O)[nH]1	none
